# D1 agonist: agonists of human D1 dopamine receptor; AID 504660; actives 1% (n = 360,000); activation, % at 2 µM; P21728; HEK293 T-REx D1 cells, calcium flux, agonist mode; note: 0% is about no effect
# Target sequence (P21728 whole entry, looked up): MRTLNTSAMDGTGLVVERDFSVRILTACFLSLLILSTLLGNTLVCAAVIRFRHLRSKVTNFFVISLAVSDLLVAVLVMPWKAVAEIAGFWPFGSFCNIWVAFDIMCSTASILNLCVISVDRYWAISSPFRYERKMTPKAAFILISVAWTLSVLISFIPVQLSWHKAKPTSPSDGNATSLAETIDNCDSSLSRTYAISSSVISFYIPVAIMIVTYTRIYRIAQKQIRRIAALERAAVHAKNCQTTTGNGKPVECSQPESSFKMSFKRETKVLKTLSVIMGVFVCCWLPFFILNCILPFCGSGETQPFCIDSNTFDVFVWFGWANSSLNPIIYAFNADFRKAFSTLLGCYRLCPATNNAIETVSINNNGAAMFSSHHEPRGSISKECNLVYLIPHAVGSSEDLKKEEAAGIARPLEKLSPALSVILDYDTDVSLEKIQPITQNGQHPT
#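 Tetracycline-induced HEK293 TREx D1 cells, force-coupled to calcium signalling, were dye-loaded with a no-wash calcium kit. Compound was pin-added after a 10 s baseline. Fluorescence was read kinetically at 1 cycle/s for 180 s, with calcium rises flagged as agonism.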
# D1 PAM: human D1 dopamine receptor positive modulation | potentiation, % at 10 µM | actives 0.036% (n = 360,000) | HEK293 TREx D1 cells, calcium flux, dopamine EC20 potentiation | AID 504651 | P21728; in the data active = potentiation above about 30%; note: 0% is about no effect
# TRHR agonist: TRH receptor (human) agonism; P34981; TRHR cells, calcium flux fluo-8, FDSS agonist mode; activation, % at 2 µM; actives 0.18% (n = 360,000); note: 0% is about no effect
#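 In this calcium-flux screen, cells bearing human TRHR are dye-loaded with fluo-8, baselined for 10 cycles, then exposed to library compounds; positive kinetic calcium responses during the agonist phase mark hits, with TRH as control.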
# D1 antagonist: antagonists of human D1 dopamine receptor. activity change, negative = inhibition, % at 10 µM. HEK293 TREx D1 cells, calcium flux, dopamine EC80; active compounds read low. actives 3.2% (n = 360,000). AID 504652; in the data active = activity change below about -30%; note: % is set by controls: 0 for no effect and ±100 for the full control effect
#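 Compound effects on dopamine-evoked calcium signalling were measured in tetracycline-induced HEK293 Trex D1 cells. Dopamine at EC80 followed a 180 s compound pre-read, and fluorescence was tracked kinetically for 180 s more.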
# TRHR PAM: TRH receptor (human) allosteric enhancement; P34981; TRHR cells, fluo-8 calcium fluorescence, EC20 TRH enhancement; enhancement, % at 2 µM; actives 0.66% (n = 360,000); AID 493056; in the data active = enhancement above about 30%; note: 0% is about no effect
#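 Enhancer read-out: after compound pinning and an initial kinetic agonist-mode read, an EC20 of TRH (10 nM final) was injected and fluo-8 calcium signal (Ex 480/Em 530) followed at 1 s/cycle for 100 cycles in TRHR-expressing cells.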
# An asterisk follows results filed as active; x = not tested or not shown; ! = repeats disagree. Only some compounds are listed: those with a hit (about 4.6% of all), similar ones and a draw of the others. Cut-off read from the data, not from the text of the source, unless noted: active = activation above about 30%; inactive = the rest.
SMILES,D1 agonist,D1 PAM,TRHR agonist,D1 antagonist,TRHR PAM
COc1ccc(-c2cc3ccccc3n2CC(O)CN2CCC(C)CC2)cc1 (stereo unspecified),13.6,-4.5,3.8,-12.2,4.0
CC(=O)N1CCc2cc(Br)cc(S(=O)(=O)N3CCC(C(=O)N(C)c4cc(C)ccc4C)CC3)c21,0.0,-0.6,0.5,1.7,0.1
Cc1ccc(NC(=O)NCCc2c(C)nn(C)c2C)cc1Cl,0.9,1.6,-1.4,-7.8,4.6
CCN(CC)CCNC(=O)c1ccc(NC(=O)c2cn(-c3ccccc3)nc2-c2cccs2)cc1,13.7,-10.8,-0.6,-80.5*,1.7
CCC1CN(C(=O)C2CCN(S(=O)(=O)c3c(C)noc3/C=C/c3ccccc3F)CC2)c2cc(C)ccc2O1 (stereo unspecified),12.7,-2.0,0.5,3.6,-2.2
CCOc1ccc(CN2CCN(Cc3[nH]c4ccccc4c3C)CC2CCO)cc1 (stereo unspecified),47.6*,-0.9,2.2,-1.4,18.8
COCCOc1ccc(C(F)(F)F)cc1NC(=O)COC(=O)c1c(C)noc1C,2.6,-3.6,-1.1,24.8,33.8*
CC1C=CCC2C(=O)N(c3ccc(OC(=O)c4ccco4)cc3)C(=O)C12 (stereo unspecified),1.8,-3.5,0.7,-12.9,-1.1
Cc1ccc(OC(=O)c2ccc(Br)o2)cc1,101.9*,3.7,0.4,-47.9*,-5.4
CCC(Sc1ccc(Cl)cc1)C(=O)Nc1nnc(-c2cccc([N+](=O)[O-])c2)s1 (stereo unspecified),1.0,1.9,0.3,26.5,5.6
CCN(CC)S(=O)(=O)c1ccc(OC)c(NC(=O)COc2ccccc2[N+](=O)[O-])c1,3.7,1.6,0.7,-20.4,0.5
O=C(NC[C@@H]1CCCO1)c1cccc2c1C(=O)c1ccc(Cl)cc1S2(=O)=O,-2.8,0.1,0.1,x,2.4
CCCCOc1ccc(S(=O)(=O)NC(=O)NCc2ccc(OCCC)cc2)cc1,0.7,-14.9,-0.4,-38.4*,-0.7
Cc1ccccc1OCCn1c(-c2ccc(Cl)cc2)nc2ccccc2c1=O,2.2,2.1,-0.1,12.7,2.7
Nc1c(C(=O)c2ccccc2)sc2nsc(SCCN3CCCC3)c12,166.6*,-3.9,54.1*,-34.5*,-8.2
CCN1C(=O)/C(=C/C=C2/CCCN2C)OC1=S,30.2*,-4.2,14.3,-9.1,-4.2
NC(=O)CC(NC(=O)Cc1ccc(Br)cc1)c1ccc(NCCN2CCCC2)c([N+](=O)[O-])c1 (stereo unspecified),-0.5,-3.4,0.3,-0.8,1.7
O=C(Nc1ccc(Br)cc1)c1cccc(N2C(=O)C3CCCCC3C2=O)c1 (stereo unspecified),8.5,-4.7,-0.1,-13.5,-3.0
CCOC(=O)c1c(C)[nH]c(C(=O)OCC(=O)Nc2ccccc2)c1C,26.0,-11.8,0.3,-73.0*,5.5
Cn1c(=O)c2c(-c3ccccc3Cl)n(-c3cc(Cl)ccc3O)cc2n(C)c1=O,43.0*,0.1,-1.3,4.6,1.2
CCOC(=O)c1sc(NC(=O)c2c(C)nn(Cc3ccccc3)c2C)cc1C,3.1,-18.7,0.0,-45.0*,-3.6
CCOC(=O)/C(C#N)=C/c1cc(C)n(-c2ccc(C)cc2)c1C,2.1,-30.2,1.4,-75.3*,-0.4
CCOC(=O)c1ccc(NC(=O)c2oc3c(c2C)-c2nn(Cc4ccccc4Cl)cc2CC3)cc1,3.1,0.9,0.5,0.0,-5.7
CCC(C)N(C(=O)c1csnn1)C(C(=O)NC1CCCC1)c1ccccc1F (stereo unspecified),-0.2,2.2,0.7,-18.8,-10.3
O=C1CC(c2ccccc2)CC(O)=C1C=NCc1ccncc1 (stereo unspecified),4.7,1.2,0.9,11.0,11.6
SMILES,D1 agonist,D1 PAM,TRHR agonist,D1 antagonist,TRHR PAM
COc1cc(CNCCc2c[nH]c3ccccc23)cc(Cl)c1OCC(N)=O,12.3,-2.1,2.7,-30.7*,2.4
C/C(=N\N=C(N)N)c1ccc(Cl)cc1Cl,12.9,-9.8,1.4,-35.8*,4.5
CCOC(=O)C1=C(C)N(c2nonc2NC(C)=O)C(N)=C(C#N)C1c1ccccc1F (stereo unspecified),2.6,-10.1,-0.2,-1.1,-4.1
CC1CCC(NC(=O)C2(C)Cc3ccccc3C(=O)N2Cc2ccc(Cl)cc2)CC1 (stereo unspecified),-0.3,-0.9,2.2,-52.3*,9.4
Cc1ccc(NC(=O)Nc2ccccc2CC[N+](=O)[O-])cc1,8.6,-6.8,-0.1,-32.4*,1.7
CCOc1ccccc1CNS(=O)(=O)c1ccc2c(c1)C(C)(C)C(=O)N2C,2.6,0.1,-0.5,-34.6*!,1.3
CCOc1cc(CNCCc2ccc(S(N)(=O)=O)cc2)ccc1OCC(=O)NC(C)(C)C,1.6,-2.3,0.0,-1.0,3.4
COc1ccc(CCNC(=O)CN2C(=O)COc3ccc(S(=O)(=O)N4CCOCC4)cc32)cc1OC,1.6,-2.0,-0.1,-52.2*,-1.0
O=C(CN(Cc1ccccc1)C(=O)c1csnn1)NCc1ccccc1,-0.2,-7.5,-0.6,-66.7*,-0.9
O=C(Oc1ccc(Cl)cc1)c1cc(-c2ccc3c(c2)OCCO3)on1,17.1,-1.6,0.1,-2.6,5.6
O=C(N/N=C/c1ccc(O)cc1)c1ccc(NC(=O)c2ccccc2Br)cc1,1.7,-7.8,0.7,-46.6*,-2.5
C/C(=N\NC(=O)c1ccco1)c1ccc(NC(=O)c2ccccc2)cc1,3.6,-6.8,0.0,-33.5*,0.7
CN=c1scc(-c2ccc(OC)cc2)n1/N=C(\C)c1cccnc1,11.8,-7.6,-0.5,-54.7*,-6.2
COc1ccc(OC)c(CN2CCN(C(=O)c3ccc(NS(=O)(=O)c4cccc([N+](=O)[O-])c4)cc3)CC2)c1,4.7,-2.1,-0.6,-4.3,4.0
O=C(NCc1nnc(SCC(=O)N2CCCC2)o1)c1c(F)cccc1F,4.4,3.1,0.2,10.2,-2.8
Cc1ccc2oc(-c3cc(NC(=O)c4ccco4)ccc3Cl)nc2c1,-2.4,-1.1,0.2,-39.4*,28.5
O=C1NCCN(Cc2ccc(F)cc2)C1=O,-2.4,-0.8,0.8,-40.6*,1.6
CSc1cccc(NC(=O)CN(C)S(=O)(=O)c2ccc(C)cc2)c1,1.7,-3.4,-1.6,7.0,-4.6
O=C(Nc1nc2c(s1)CN(Cc1ccccc1)CC2)C1CCC1,4.7,-0.8,0.1,-18.7,-2.2
COc1ccc(NC(=O)CSc2nnnn2-c2ccccc2OC)c(OC)c1,7.5,-4.8,0.1,-68.4*,-1.3
CCOC(=O)c1ccc(NCc2ccc(N(C)C)cc2)cc1,5.3,-11.2,-1.6,-35.4*,4.3
O=C(N/N=C/c1cccs1)c1ccc(NC(=O)c2ccccc2Cl)cc1,2.5,-17.8,-0.2,-53.1*,3.0
COc1ccc2[nH]cc(C(=O)NCCc3ccccc3)c(=O)c2c1,-3.7,-3.8,0.4,0.0,6.3
Cc1c(CCO)c(=O)n(-c2ccccc2)n1S(=O)(=O)c1c(Cl)cc(Cl)cc1Cl,-1.0,-9.7,-0.2,23.7,3.0

# High-throughput results: PubChem, National Center for Advancing Translational Sciences (NCATS)
